# DENV2 CPE rescue: inhibitors of DENV2 cytopathic effect, primary screen, cell-based, plate reader, single concentration | DENV2-infected cells, cytopathic effect rescue | CPE inhibition, % at 9.99 µM | hit rate 1.7% among 350,000 | AID 651640, 2012; in the data active means CPE inhibition above about 20%, passing the limit was not always enough; inconclusive means no clear call, values can overlap the other calls; tested in BHK-21 cells;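 further: 0% = median of neutral control wells and 100% = median of positive control wells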
# MLL AF4-AF9 inh: inhibitors of AF4 peptide binding to AF9, primary screen, biochemical, AlphaScreen, biotin-AF4 peptide, FLAG-AF9, single point; hit rate 0.47% among 350,000; inhibition, % at 10 µM;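 active means every replicate reaching a set inhibition limit, whatever the replicate mean, cut at about 25% in these data; inconclusive means mean inhibition reaches that limit but some replicates miss it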;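 further: 0% = plate neutral control median and 100% = total signal loss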
# Target sequence (P42568 whole entry, looked up): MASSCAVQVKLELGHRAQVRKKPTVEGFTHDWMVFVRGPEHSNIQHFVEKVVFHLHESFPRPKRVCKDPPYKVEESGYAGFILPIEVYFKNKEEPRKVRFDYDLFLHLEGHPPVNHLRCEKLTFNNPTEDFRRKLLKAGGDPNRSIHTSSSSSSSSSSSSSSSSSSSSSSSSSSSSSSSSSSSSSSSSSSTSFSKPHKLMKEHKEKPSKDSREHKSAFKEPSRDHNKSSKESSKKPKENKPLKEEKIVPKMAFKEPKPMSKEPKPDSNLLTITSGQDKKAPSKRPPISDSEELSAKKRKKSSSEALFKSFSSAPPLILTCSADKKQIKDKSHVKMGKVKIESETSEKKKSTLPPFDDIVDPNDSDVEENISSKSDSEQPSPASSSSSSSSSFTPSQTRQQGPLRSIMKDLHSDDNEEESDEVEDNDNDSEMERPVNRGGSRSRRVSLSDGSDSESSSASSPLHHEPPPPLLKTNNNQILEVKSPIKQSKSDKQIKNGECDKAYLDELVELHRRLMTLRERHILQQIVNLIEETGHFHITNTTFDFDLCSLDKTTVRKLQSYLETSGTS
# FGF22 binding: binders of human FGF22 protein, primary screen, FGF22 synaptogenesis inhibitor project, biophysical, thermal shift, single point | activity (Tm shift, normalised), % at 9.99 µM | recombinant FGF22 thermal shift, SYPRO orange fluorescence; percent of sucrose octasulfate shift, DMSO zero | Fibroblast growth factor 22 (Homo sapiens), Q9HCT0 | hit rate 1.5% among 340,000;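 active means mean Tm shift, scaled 0 neutral to 100 positive control, at about 1.3% or above, every replicate too, limit read from the data; inconclusive means no clear call, values can overlap the other calls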
# ERAP1 HTS inh: human ERAP1 aminopeptidase inhibitors, primary screen, biochemical, single point, plate reader; inhibition, % at 10.7 µM; recombinant ERAP1, Leu-AMC fluorescence, 60 min; Endoplasmic reticulum aminopeptidase 1 (Homo sapiens), Q9NZ08; hit rate 0.15% among 340,000;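 active means mean replicate inhibition of at least 30%, or all replicates individually reaching that 30% level; inactive means mean below 30% and not every replicate reaching it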;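 further: 0% = neutral control wells and 100% = L-leucinethiol positive control wells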
# RAD52 anneal inh: RAD52 DNA annealing inhibitors, primary screen, biochemical, FRET, single point, set 2 | DNA repair protein RAD52 homolog (Homo sapiens), P43351 | recombinant RAD52 DNA annealing, FRET fluorescence | inhibition, % at 18.7 µM | hit rate 0.46% among 360,000 | AID 651710, 2012;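 active means every replicate showing at least 50% inhibition; inconclusive means mean inhibition at least 50% but not in every replicate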
# Starred values were filed as active, the others as inactive; i = inactive; ? = inconclusive; . = no result given; ! = not confirmed by another sample. This is a sample that favours compounds with a hit; in the whole collection about 4% have one here.
SMILES,DENV2 CPE rescue,MLL AF4-AF9 inh,FGF22 binding,ERAP1 HTS inh,RAD52 anneal inh
CCCC(=O)Nc1ccc2c(c1)C(=O)N(C)C[C@H](OC)[C@H](C)CN(CCC(F)(F)F)[C@@H](C)CO2,22*,6,0,-1,1
COCC(=O)Nc1ccc2c(c1)[C@H]1C[C@@H](CC(=O)NC3CCCC3)O[C@H](CO)[C@H]1O2,13,2,0,1,-21
C[C@H](CO)N1C[C@H](C)[C@@H](CN(C)S(=O)(=O)c2ccc(Cl)cc2)Oc2ccc(NC(=O)Nc3cccc4ccccc34)cc2CC1=O,42*,-3,0,-1,25
O=C(C[C@H]1CC[C@@H]2[C@H](COC[C@@H](O)CN2S(=O)(=O)c2cccc(Cl)c2)O1)NC1CCCC1,10,26*,0,-3,40
CCCC#Cc1ccc([C@@H]2[C@@H](CO)N3CCCCN(Cc4ccncc4)C[C@H]23)cc1,47*,-10,0,4,-15
O=C(O)c1ccc(Cn2cnc3sc4c(c3c2=O)CCCC4)cc1,15,-1,43*,-23,-14
COCC#Cc1ccc2c(c1)O[C@@H](CN(C)C(=O)CC1CC1)[C@@H](C)CN([C@@H](C)CO)S2(=O)=O,9,-2,0,-5,2
CC(C)NC(=O)N1[C@@H](CO)[C@@H](c2ccccc2)C12CN(C(=O)CN(C)C)C2,3,0,0,-4,-1
COc1ccc2sc(-c3ccc(N(C)C)cc3)c(C#CCCO)c2c1,26*,-4,0,-4,-27
O=C1CCC/C(=N/Nc2ccc(Cl)cc2)C1,-1,13,44*,0,-19
COCC#Cc1ccc([C@H]2[C@H](CO)N3CCCCN(C(=O)CN(C)C)C[C@@H]23)cc1,9,6,0,1,11
CCS(=O)(=O)N1CCC2(CC1)CN(C(=O)c1ccc(F)cc1)[C@H](CO)c1c2c2ccc(OC)cc2n1C,3,2,0,0,3
N#Cc1ccccc1Sc1ccccc1C(=O)NCC(c1ccco1)N1CCCC1 (stereo not given),5,27*,0,1,-227
Oc1ccc(/C=C/c2ccc3cccc(O)c3n2)cc1Br,0,26*,0,0,-14
C[C@@H]1CCCCO[C@H](CN(C)Cc2ccccc2)[C@H](C)CN([C@H](C)CO)C(=O)c2cc(NC(=O)CCC(F)(F)F)ccc2O1,37*,0,0,-1,9
COc1ccc(NC(=O)N(Cc2cc3cc(C)ccc3[nH]c2=O)CC2CCCO2)cc1 (stereo not given),2,-1,0,2,9
CCCC#Cc1ccc([C@H]2[C@H](CO)N3C(=O)CN(C(=O)NC4CCCC4)C[C@@H]23)cc1,7,0,.,0,-4
CCNC(=O)C[C@@H]1CC[C@@H]2[C@H](COc3ccc(NC(=O)c4cc(C)on4)cc3C(=O)N2C)O1,6,0,0,1,-2
C/C=C/c1ccc([C@H]2[C@@H](CO)N3CCCCN(C)C[C@H]23)cc1,54*,2,0,0,11
CC=Cc1ccc2n(c1=O)C[C@@H]1[C@@H](CO)[C@H](C(=O)NCCC)N(C(=O)CC)[C@H]21 (mixture of isomers),13,0,0,-3,-11
O=C(c1cccc(F)c1)N1CCCCN2[C@H](C1)[C@@H](c1ccc(-c3ccncc3)cc1)[C@@H]2CO,9,-5,0,-3,-12
Cc1cc(C(=O)O/N=C(\N)c2ccc(C(C)(C)C)cc2)no1,65*,2,0,.,-14
CCCCOc1ccc(CSCCN=C(N)N)cc1,.,9,43*,-7,11
O=C(CCNc1n[nH]c(=O)[nH]c1=O)N/N=C/c1ccccc1Br,2,-2,44*,3,-5
CN1CCN(C2Cc3ccc(F)cc3Sc3cc(F)c(Cl)cc32)CC1 (stereo not given),-2,12,0,8,44
SMILES,DENV2 CPE rescue,MLL AF4-AF9 inh,FGF22 binding,ERAP1 HTS inh,RAD52 anneal inh
COc1ccc(NC(=O)N2C[C@@H]3N[C@H](C2)C3c2ccc(-c3cccc(OC)c3)cc2)cc1 (stereo not given in full),9,5,.,-1,54*!
Cc1ccc(S(=O)(=O)Nc2ccc3c(c2)C(=O)N([C@@H](C)CO)C[C@@H](C)[C@@H](CN(C)Cc2ccc(C(=O)O)cc2)O3)cc1,0,-2,0,1,8
COc1cccc(NC(=O)COc2coc(CN3CCN(c4ccccc4)CC3)cc2=O)c1,-10,0,0,3,-14
CCC(=O)Nc1ccc2c(c1)C(=O)N(C)C[C@@H](OC)[C@@H](C)CN(C(=O)c1cnccn1)[C@@H](C)CO2,29*,0,0,1,-3
COc1ccc(C2=NN(C(=O)CSc3nnc(C)n3C)C(c3ccco3)C2)cc1 (stereo not given),3,2,43*,4,-17
N/C(=N\OC(=O)c1cc(Br)ccc1Cl)c1ccccn1,0,3,43*,4,-5
COc1cccc(-c2ccc3c(c2)O[C@@H](CN(C)C(=O)C2CCC2)[C@H](C)CN([C@@H](C)CO)S3(=O)=O)c1,-6,2,0,3,3
CO[C@@H]1CN(C)C(=O)c2ccc(NC(=O)c3ccno3)cc2OC[C@H](C)NC[C@H]1C,-3,-18,.,-8,i
COc1ccc2c3c([nH]c2c1)[C@H](CO)N(Cc1cccc(Cl)c1)CC31CN(C)C1,18,2,0,-2,56*
CCN(Cc1nc(-c2ccc(C)cc2)no1)C(=O)c1ccco1,-1,-4,0,1,-15
O=C(CNC(=O)c1cccc(Br)c1)N/N=C/c1ccc[nH]1,-8,-11,43*,-2,-2
Cc1ccc(S(=O)(=O)NC[C@H]2CC[C@H]3[C@H](CN3Cc3cc(F)ccc3F)O2)cc1,8,-1,.,0,61*
Nc1nc(SCC(=O)O)[nH]c(=O)c1NC(=O)c1ccccc1F,9,0,43*,-2,-6
C[C@H]1CN([C@@H](C)CO)C(=O)c2cc(NC(=O)c3ccncc3)ccc2O[C@H]1CN(C)C(=O)Nc1ccccc1,64*,-4,0,-3,-2
Cc1ccc(-c2cnc3c(c2)C(=O)N([C@@H](C)CO)C[C@H](C)[C@@H](CN(C)C(=O)c2cccc(F)c2)O3)cc1,7,0,0,1,23
C[C@H](CO)N1C[C@H](C)[C@@H](CN(C)Cc2ccc(C(=O)Nc3ccccc3N)cc2)Oc2ccc(NC(=O)Cc3cn(C)c4ccccc34)cc2CC1=O,-2,0,0,-1,61*
CC(=O)N1[C@H](CO)[C@@H](c2ccccc2)C12CN(C(=O)Nc1ccccc1F)C2,-13,-7,.,1,-2
CN(C)CC(=O)Nc1ccc2c(c1)[C@H]1C[C@H](CC(=O)NCc3ccc(Cl)cc3)O[C@H](CO)[C@H]1O2,-1,0,0,2,-6
Nc1ccc(N=Nc2ccccc2O)c(N)c1,-3,49*,0,8,-9
C=CCN1Cc2ccccc2C[C@@]2(COC(c3ccc(OCCCO)cc3)=N2)C1=O,24*,3,0,0,17
CN1C(=O)c2cc(NC(=O)NC3CCCC3)ccc2OC[C@H]2O[C@H](CC(=O)NCC3CC3)CC[C@@H]21,4,-2,0,6,10
CO[C@@H]1CN(C)C(=O)c2ccc(NS(=O)(=O)c3cccc(F)c3)cc2OC[C@@H](C)N(Cc2cc(F)ccc2F)C[C@@H]1C,-1,1,0,-3,4

# From PubChem BioAssay
